In PMC4336329 (PLoS ONE, 2015):
About 2,200 (0.71%) of roughly 310,000 compounds showed an effect of 50% or more. The effect is printed as a negative number. Shown is part of a subset that was picked to be rich in strong results.

molecular target: human ether-à-go-go-related gene (hERG) potassium channel (human, UniProt Q12809); experiment: primary screen, population patch clamp on CHO cells stably expressing hERG; higher = less effect of the substance
Sequence (Q12809 whole entry, looked up): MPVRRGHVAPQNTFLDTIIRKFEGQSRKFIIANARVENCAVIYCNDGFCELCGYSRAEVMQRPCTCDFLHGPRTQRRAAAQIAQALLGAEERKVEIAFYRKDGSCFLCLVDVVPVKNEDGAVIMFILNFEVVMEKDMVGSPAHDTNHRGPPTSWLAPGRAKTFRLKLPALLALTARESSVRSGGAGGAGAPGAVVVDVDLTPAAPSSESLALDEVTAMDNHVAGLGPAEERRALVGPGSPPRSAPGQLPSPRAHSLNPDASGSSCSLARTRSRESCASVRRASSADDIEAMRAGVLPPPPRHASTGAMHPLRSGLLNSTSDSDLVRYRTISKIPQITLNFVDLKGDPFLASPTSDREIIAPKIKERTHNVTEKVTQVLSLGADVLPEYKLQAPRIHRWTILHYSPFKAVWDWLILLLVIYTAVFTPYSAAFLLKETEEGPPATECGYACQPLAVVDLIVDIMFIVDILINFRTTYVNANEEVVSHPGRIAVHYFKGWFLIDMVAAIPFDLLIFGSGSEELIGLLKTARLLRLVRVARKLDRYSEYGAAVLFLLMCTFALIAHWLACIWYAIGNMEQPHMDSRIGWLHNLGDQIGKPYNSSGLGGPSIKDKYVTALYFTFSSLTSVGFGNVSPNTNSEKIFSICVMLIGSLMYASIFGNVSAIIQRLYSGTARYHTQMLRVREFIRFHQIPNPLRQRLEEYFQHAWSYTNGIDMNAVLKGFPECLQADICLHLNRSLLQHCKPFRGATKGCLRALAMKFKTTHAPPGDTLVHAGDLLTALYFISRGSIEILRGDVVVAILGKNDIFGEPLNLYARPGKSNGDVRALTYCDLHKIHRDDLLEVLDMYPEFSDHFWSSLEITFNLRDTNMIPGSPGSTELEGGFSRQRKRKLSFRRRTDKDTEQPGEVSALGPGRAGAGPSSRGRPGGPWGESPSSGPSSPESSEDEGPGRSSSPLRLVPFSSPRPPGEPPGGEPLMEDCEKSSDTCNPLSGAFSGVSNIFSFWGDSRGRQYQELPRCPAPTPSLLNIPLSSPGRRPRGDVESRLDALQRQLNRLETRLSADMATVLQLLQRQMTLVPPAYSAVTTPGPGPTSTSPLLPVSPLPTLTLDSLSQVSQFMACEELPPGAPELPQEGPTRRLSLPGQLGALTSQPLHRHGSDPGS

Structure (SMILES)	hERG current change (%, negative = inhibition) at 1uM [%]
CN1CCN(c2ccccc2NC(=O)c2cccc([N+](=O)[O-])c2)CC1	-67.1
O=C(/C=C/c1ccccc1)NC1CC2CCCC(C1)N2Cc1ccccc1 (stereo not drawn)	-46.4
Cc1cccc(OCC(=O)N2CCC3(CC2)CC(=O)c2ccccc2O3)c1	-6.58
O=c1c2cccc3c2c(nn1CN1CCOCC1)-c1ccccc1-3	-15.3
Cl.O=C(OC1CCN(CCCl)CC1)C(c1ccccc1)c1ccccc1	15.9
O=C(CSc1nnc(-c2cccnc2)n1CCN1CCCCC1)Nc1cccc(Cl)c1	-80.3
CCOC(=O)C(C)(C)Sc1nc2c(cnn2-c2ccc(Cl)cc2)c(=O)[nH]1	4.97
O=C(CSc1nn(-c2ccc(Cl)cc2)c(=S)s1)N1CCN(C(=O)c2ccco2)CC1	-44.1
COc1ccc(/C=C/CN2CCCC(CCC(=O)NCc3ccc(F)c(F)c3)C2)cc1 (stereo not drawn)	-54.3
CCOc1ccc(CN2CCN(C3CCC3)CC2CCO)cc1 (stereo not drawn)	3.11
CC(=O)c1ccc(NC(=S)N2CCN(c3cccc(Cl)c3)CC2)cc1	12.6
CN(CCNC(=O)C1CCC(=O)N(Cc2cccc(F)c2)C1)CCc1ccccc1 (stereo not drawn)	-14.8
CN(C)C(=O)CCC(=O)N(C)CC1CCCN(CCc2ccc(F)cc2)C1 (stereo not drawn)	-0.257
O=C(NC1CCCCC1)N(C1=NCCCCC1)c1ccc(Br)cc1	13.1
CC(=O)/C=C\c1ccccc1OC(=O)c1cc2ccccc2oc1=O	16.3
N=c1c(C(=O)NCc2ccco2)cc2c(=O)n3ccccc3nc2n1Cc1ccc(Cl)cc1	-55.7
Cc1cccn2c(=O)c3cc(C(=O)NC4CCCCC4)c(=N)n(CCN4CCOCC4)c3nc12	-51.7
COc1ccc(S(N)(=O)=O)cc1C(=O)NCCCN1CCN(c2ccccc2OC)CC1.CS(=O)(=O)O	4.07
CCOC(CNC(=O)Cn1nc(C)c2ccccc21)OCC	8.42
O=C(/C=C/c1ccc([N+](=O)[O-])cc1)NCCN1C(=O)S/C(=C\c2ccc(F)cc2)C1=O	2.19
Cc1ccc2nc(C)c3c(c2c1)N(c1ccccc1)CC3	-70
Cn1nccc1C(=O)N1CCN(c2ncccn2)CC1	9.95
N#Cc1ccc(CSc2nnc(-c3cccnc3)n2-c2ccccc2)cc1	-26.5

Structure (SMILES)	hERG current change (%, negative = inhibition) at 1uM [%]
O=S(=O)(c1cccc(Br)c1)N1CCN(c2ccnc3cc(Cl)ccc23)CC1	10.2
CCCn1nc2ccccc2c1P(=O)(N1CCOCC1)N1CCOCC1	-0.888
Cc1[nH]nc(N)c1-c1ccc(Cl)cc1	3.97
Cc1cc(C)cc(NC(=O)CCNS(=O)(=O)c2ccc3c(c2)oc(=O)n3C)c1	9.33
CCCCNC(=O)C1C2C=CC3(CN(Cc4ccc(C)cc4)C(=O)C13)O2 (stereo not drawn)	13.1
CCn1c(-c2cc(-c3ccc(C)c(C)c3)nc3ccccc23)n[nH]c1=S	16.2
O=c1[nH]ncn1-c1ccccc1C(F)(F)F	10.3
COc1ccc(C)cc1NC(=O)CN1CCN(C/C=C/c2ccccc2)CC1	-45.2
Cc1nc(-c2ccc(C(=O)N3CCCC3)cc2)cs1	9.11
OCCC1CN(Cc2cc3c(cc2Cl)OCO3)CCN1Cc1ccccc1 (stereo not drawn)	-1.48
CCOC(=O)N1CCN(CC(=O)Nc2ccc(C)cc2)CC1	6.17
CCc1ccc(/C=C(/C#N)C(N)=S)s1	15
COc1ccc(CCNC(=O)Nc2ccc(F)cc2F)cc1OC	15.8
CN1CCCCc2c1nc1ccccc1c2N.O=C(O)c1cncc(Br)c1	-79.7
O=C(c1ccc(F)cc1)N1CCN(Cc2ccccc2)CC1	10.5
CCCn1c(SCC(=O)Nc2cccc(F)c2)nc(O)cc1=O	9.12
Fc1cccc(CSc2ccc3nnc(-c4ccccn4)n3n2)c1	-50.2
Cc1cc(OCC(=O)NCCCn2ccnc2)c2c(C)cc(=O)oc2c1	14.7
O=C(Nc1ccnn1C1CCN(CCCC2CCCC2)CC1)c1ccccc1Cl	-99
Cc1ccc(-c2nc(Nc3cccc(C)c3)sc2CC(=O)O)cc1	9.35
COc1ccc(S(=O)(=O)N2CCC(N3CCN(Cc4ccccc4)CC3)CC2)cc1.O=C(O)C(=O)O	-14.4
Cc1cc(Br)ccc1OCCCCN1CCCCC1.O=C(O)C(=O)O	-66.6
CCOc1ccc(C(C)=O)cc1COC(=O)C1=COCCO1	-0.905

Structure (SMILES)	hERG current change (%, negative = inhibition) at 1uM [%]
COc1ccc(CCC(=O)Nc2ccc(Cn3ccnc3)cc2)cc1	10.4
Cc1ccc(NC(=O)CN2C(=O)NC(C)(c3ccc(Cl)cc3)C2=O)cc1 (stereo not drawn)	14.4
COCCN(Cc1cc2cc(C)ccc2n2nnnc12)C(=S)Nc1ccccc1C	17
CCOCCCN(C)C1CCN(C(=O)c2oc3ccccc3c2NC(=O)COc2cccc(C)c2)CC1	-62.4
CCCN(CCC)C(=O)Nc1cc(Cl)ccc1OC	14.4
Cc1cccc(C(=O)NC2CC3CCCC(C2)N3S(=O)(=O)c2ccccc2)c1 (stereo not drawn)	-63.4
COc1cc(NC(=O)CN2CCCCCC2)cc(OC)c1	13.5
CSc1ccc(/C=N/NC(=O)CN2CCN(Cc3ccc(C)cc3)CC2)cc1	2.67
O=C(NC1CCCCCC1)c1cc(=O)[nH]c2ccc(S(=O)(=O)N3CCOCC3)cc12	1.03
COc1ccc(NC(=O)CN2CCN(Cc3ccc4c(c3)OCO4)CC2)cc1OC.O=C(O)C(=O)O	4.15
Cc1cc(C(=O)CN2C(=O)c3ccccc3C2=O)c(C)n1Cc1cccs1	9.88
CC1CCN(CCCNC(=O)c2ccc(CSCc3cccc(Cl)c3)o2)CC1	-62.4
COc1cccc(C(=O)Nc2ccncc2)c1OC	9.58
CCCCc1nnc(NC(=O)COC)s1	16.3
CC(C)CC(C)NC(=O)c1ccc(C(F)(F)F)cc1 (stereo not drawn)	10.6
Cc1cccc(CN2CCN(CC(=O)NCc3ccc(F)cc3)C2=O)c1	7.12
OCCC1CN(Cc2ccc(F)cc2)CCN1CCc1ccccc1 (stereo not drawn)	-48
COc1ccc(/C=C/C(=O)NCCOc2ccc(C)cc2)cc1	10.5
CCc1ccc(NC(=S)N(CCN2CCCCC2)Cc2ccco2)cc1	-34.7
CCOC(=O)C1(CCc2ccccc2)CCN(CC(O)CO)CC1 (stereo not drawn)	1.26
Cc1ccc(-c2csc(NC(=S)NC(=O)/C=C/c3ccco3)n2)cc1	23.2
COc1ccccc1NC(=O)C1CCCN(S(=O)(=O)c2ccc(-n3cnnn3)cc2)C1 (stereo not drawn)	-23.5
O=C(Nc1ccccc1)N1CCN(c2ncccn2)CC1	6.7

Structure (SMILES)	hERG current change (%, negative = inhibition) at 1uM [%]
COc1ccc2cc(C(=O)C3CCCN(Cc4cccc(C)n4)C3)ccc2c1 (stereo not drawn)	11.2
O=C(N/N=C/c1cc(Br)c(O)c(Br)c1)c1cccnc1	18.5
COC(=O)C1C(=O)NCC1c1ccc(C)cc1 (stereo not drawn)	11.9
COc1ccc(NC(=O)CSc2nc3ccccc3c(=O)n2CCCN2CCC(C)CC2)c(OC)c1	-72.1
O=C1NC(=O)C(CCc2ccncc2)(CCc2ccncc2)C(=O)N1Cc1ccc(F)cc1	-78.2
CC[n+]1c(/C=C/c2ccc(N(C)C)cc2)ccc2ccccc21.[I-]	-27
Cc1cc2oc3c(c(=O)c2cc1C)C(c1ccc(C(C)C)cc1)N(CCCN1CCOCC1)C3=O (stereo not drawn)	13
Cn1c(=O)[nH]c(=O)c2c1nc(SCCN1CCCCC1)n2CCCc1ccccc1	-57.3
CCC(CC)c1nnc(NC(=O)C23CC4CC(CC(NC(C)=O)(C4)C2)C3)s1	0.699
Cc1cccc(NC(=O)CN2C(=O)/C(=C3\SC(=S)N(CC4CCCO4)C3=O)c3ccccc32)c1 (stereo not drawn)	17.1
CCOC(=O)c1[nH]c2ccc(Br)cc2c1NC(=O)CCN1CCC(C)CC1	-36.9
COc1ccc(C(=O)C2CCCN(Cc3cccn3-c3ccccn3)C2)c(OC)c1 (stereo not drawn)	-82.9
O=C(CSc1nnc(-c2cccnc2)n1-c1ccccc1)NCc1ccc2c(c1)OCO2	-47.9
O=C(COc1ccc(Cl)cc1Cl)Nc1nc2n(n1)C(c1ccccc1)CC(=O)N2 (stereo not drawn)	1.52
Br.O=C(CN1C2=NCCN2c2ccccc21)c1ccc(Br)s1	-0.685
C/C(=N\O)c1ccc2c(c1)CC(C)O2 (stereo not drawn)	13.6
Cn1c(=O)[nH]c(=O)c2c1nc(SCC(N)=O)n2Cc1cccc(Br)c1	4.47
CC(C)c1cc(C(=O)N2CCCC(N3CCN(c4ccc(F)cc4)CC3)C2)no1 (stereo not drawn)	-36.4
Cc1ccc(N/C(N)=N/c2nc(C)cc(C)n2)cc1	-24.7
COc1cc(S(=O)(=O)N(Cc2cccnc2)Cc2ccco2)ccc1-n1cnnn1	-10.7
COc1ccc(CC2(CO)CCN(Cc3ccc(OC(F)(F)F)cc3)CC2)cc1	-57.5
